The text below walks through data of PubChem BioAssay (NCI).

Where “and” joins values, the source holds several entries; their conditions need not be identical. Identical values can stand only once. The panel holds about 83,000 compounds, 20% with a hit somewhere; the sample as a whole holds those more often.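 Interpretation: 100, growth as untreated; towards 0, rising growth inhibition; 0, no net growth; 0 to -100, cell death. Compounds scoring below 10 were considered active.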 Calls of active or inactive are those of the source.

Some test systems named below: NCI-H23 lung; NCI-H226 lung; NCI-H322M lung; HOP-62 NSCLC; NCI-H460 lung; HOP-92 NSCLC; NCI-H522 lung; A549/ATCC NSCLC; 786-0 renal; COLO 205 colon.
Common to all, as to test: NCI-60 one-dose screen, 48 h (100 = growth as untreated, 0 = no growth, -100 = all killed)
Common to all, as to conditions: 10 µM unless noted

Consider `CCC(C)C1(C2CCCC2)NC(=O)NC1=O` (stereo not given), for which the growth was 103% (inactive) and 101% (inactive) with NCI-H23 lung; 113% (inactive) and 108% (inactive) in the assay on NCI-H226 lung; 99.1% (inactive) and 115% (inactive) in the assay on NCI-H322M lung; 98.6% (inactive) and 102% (inactive) with HOP-62 NSCLC; 117% (inactive) and 107% (inactive) with NCI-H460 lung; 92.1% (inactive) with HOP-92 NSCLC. The growth with NCI-H522 lung was 77.2% (inactive) and 105% (inactive); in the assay on A549/ATCC NSCLC, 100% (inactive) and 106% (inactive); in the assay on 786-0 renal, 104% (inactive) and 108% (inactive); in the assay with COLO 205 colon, 102% (inactive) and 116% (inactive).
As to `Oc1ccc(/C=C/c2ccccc2)cc1`, the growth with NCI-H23 lung is 73.2% (inactive) and 76.4% (inactive); in the assay on NCI-H226 lung, 104% (inactive) and 103% (inactive); in the assay on NCI-H322M lung, 77.6% (inactive) and 83.4% (inactive); in the assay on HOP-62 NSCLC, 109% (inactive) and 87.9% (inactive); in the assay with NCI-H460 lung, 73.4% (inactive) and 61.5% (inactive); in the assay on HOP-92 NSCLC, 95.7% (inactive). Moreover, the growth with NCI-H522 lung is 72.1% (inactive) and 29.2% (inactive); with A549/ATCC NSCLC, 76.1% (inactive) and 59.9% (inactive); with 786-0 renal, 32.8% (inactive) and 45.1% (inactive); in the assay with COLO 205 colon it was 104% (inactive) and 132% (inactive).
With `OCCN1CCN(CCO)CC1`, the growth with NCI-H23 lung was 95.3% (inactive) and 99.7% (inactive) and 110% (inactive); in the assay on NCI-H226 lung, 107% (inactive) and 97.5% (inactive); in the assay with NCI-H322M lung, 106% (inactive) and 85.9% (inactive) and 115% (inactive); in the assay with HOP-62 NSCLC, 100% (inactive) and 79.5% (inactive) and 106% (inactive); with NCI-H460 lung it was 111% (inactive) and 98.6% (inactive) and 108% (inactive); in the assay with HOP-92 NSCLC, 102% (inactive) and 85% (inactive) and 95.2% (inactive). Moreover, the growth was 98.6% (inactive) and 87.9% (inactive) and 108% (inactive) in the assay with NCI-H522 lung; 89.5% (inactive) and 73% (inactive) and 115% (inactive) in the assay with A549/ATCC NSCLC; 108% (inactive) and 99.5% (inactive) and 99.4% (inactive) in the assay on 786-0 renal; 105% (inactive) and 113% (inactive) in the assay with COLO 205 colon.
Regarding `Nc1cc2c(cc1N)-c1ccccc1C2`, the growth was 93.1% (inactive) and 88.3% (inactive) in the assay with NCI-H23 lung; 84.3% (inactive) and 88.4% (inactive) in the assay on NCI-H226 lung; 85.4% (inactive) and 95% (inactive) with NCI-H322M lung; 96.6% (inactive) and 104% (inactive) in the assay on HOP-62 NSCLC; 103% (inactive) and 101% (inactive) with NCI-H460 lung; 84.3% (inactive) in the assay on HOP-92 NSCLC. Further, the growth in the assay on NCI-H522 lung was 15.9% (inactive) and 52.2% (inactive); in the assay with A549/ATCC NSCLC, 90.9% (inactive) and 90.4% (inactive); in the assay on 786-0 renal, 89.3% (inactive) and 99.6% (inactive); with COLO 205 colon, 94.8% (inactive) and 93.1% (inactive).
Consider `COc1cc(-c2nccc3cc4c(cc23)OCO4)cc(OC)c1OC`, for which the growth with NCI-H23 lung is 56.9% (inactive) and 46.7% (inactive); with NCI-H226 lung, 62.9% (inactive) and 49.7% (inactive); in the assay on NCI-H322M lung, 66.1% (inactive) and 71.6% (inactive); in the assay on HOP-62 NSCLC, 38.1% (inactive) and 39.4% (inactive); in the assay on NCI-H460 lung, 18.1% (inactive) and 14.8% (inactive); in the assay on HOP-92 NSCLC it was 58.3% (inactive). Moreover, the growth in the assay on NCI-H522 lung is -0.618% (active); in the assay on A549/ATCC NSCLC it was 46.6% (inactive) and 38.9% (inactive); in the assay on 786-0 renal, 38.6% (inactive) and 66.7% (inactive); with COLO 205 colon, 11.2% (inactive) and -13.8% (active).
Consider `Cc1ccc2nc3c(nc2c1)-c1cccc2cccc-3c12`, for which the growth in the assay with NCI-H23 lung is 89.5% (inactive); in the assay on NCI-H226 lung, 86.3% (inactive); in the assay with NCI-H322M lung it was 74.6% (inactive); with HOP-62 NSCLC it was 101% (inactive); with NCI-H460 lung it was 72.4% (inactive); with HOP-92 NSCLC it was 89.8% (inactive). Besides, the growth in the assay on NCI-H522 lung was 66.4% (inactive); in the assay on A549/ATCC NSCLC, 74.4% (inactive); in the assay on 786-0 renal it was 105% (inactive); in the assay on COLO 205 colon, 70.2% (inactive).
With `Cc1ncsc1CCO`, the growth in the assay with NCI-H23 lung is 96% (inactive) and 94.8% (inactive); in the assay with NCI-H226 lung, 95.8% (inactive) and 103% (inactive); in the assay on NCI-H322M lung it was 126% (inactive) and 89.4% (inactive); with HOP-62 NSCLC, 103% (inactive) and 106% (inactive); in the assay on NCI-H460 lung, 118% (inactive) and 106% (inactive); with HOP-92 NSCLC it was 91.2% (inactive) and 97.8% (inactive). Further, the growth in the assay with NCI-H522 lung was 94.5% (inactive) and 85.9% (inactive); with A549/ATCC NSCLC, 96.2% (inactive) and 92.5% (inactive); with 786-0 renal, 105% (inactive) and 96.9% (inactive); with COLO 205 colon it was 118% (inactive) and 116% (inactive).
